# Data: PubChem BioAssay
# Calls of active or inactive are those of the source.
# Key:
# [1] = tested on: Human papillomavirus type 1a protein E7 (residues 44-93); assay: HPV1a E7 fragment binders on microarrays, primary screen, biochemical, small-molecule microarray, residues 44-93, 635 nm fluorescence (AID 1108); details: small-molecule microarray binding, fluorescence 635 nm; higher = more signal;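 note: E7 fragment applied at 1 µg/mL in TBST for 1 h at 4 C; score combines spot fluorescence with its signal to noise ratio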
# [2] = modulators of HCV replicon luciferase signal, primary screen, HCV replication inhibitor project, Huh7 cells, luciferase reporter (AID 1109); details: 48 h, higher = more signal;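 note: huh7 hepatoma cells harbouring a luciferase neomycin HCV replicon reporter; luciferase luminescence as measure of HCV replicon replication; test concentration not given here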
# [3] = target: Left-right determination factor 2 (Homo sapiens) (UniProt O00292); assay: LEFTY2 binders on small-molecule microarrays, primary screen, biochemical, small-molecule microarray, 635 nm fluorescence scan (AID 1110); details: LEFTY2 binding, higher = more signal
# [4] = target: Calmodulin-1 (Homo sapiens) (UniProt P0DP23); assay: CALM1 binders on microarrays, EGTA buffer, profiling panel, biochemical, small-molecule microarray, Cy5-labelled CALM1 (AID 1111); details: Cy5-CALM1 binding fluorescence, higher = more signal;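 note: labelled calmodulin applied in Tris saline Tween buffer holding calcium plus EGTA and DTT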
# [5] = target: Calmodulin-1 (Homo sapiens) (UniProt P0DP23); assay: calcium-bound CALM1 binders on microarrays, profiling panel, artefact control for SMM control-protein annotation, biochemical, small-molecule microarray, Cy5-labelled CALM1, plus calcium (AID 1112); details: Cy5-CALM1 binding fluorescence, higher = more signal;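 note: score merges spot fluorescence with signal to noise from triplicate slides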
# [6] = small-molecule microarray binders of probe aWnt5a, primary screen, biochemical, biotinylated probe, 635/667 nm fluorescence (AID 1113); details: higher = more signal;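 note: score merges 667 nm fluorescence intensity with signal-to-noise per printed feature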
# [7] = small-molecule microarray binders of probe aShh, primary screen, biochemical, biotinylated probe, 635/667 nm fluorescence (AID 1114); details: higher = more signal;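 note: probe is biotin-labelled aShh protein from a stem cell growth factor screen; measures binding of labelled protein to compounds printed on the slide; score merges feature fluorescence at 667 nm with signal-to-noise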
# [8] = small-molecule microarray binders of probe aNog, primary screen, biochemical, biotinylated probe, 635/667 nm fluorescence (AID 1115); details: higher = more signal;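 note: probe is biotinylated aNog protein used at 0.15 µg/mL for 1 h at 4 C; z-score combines 667 nm fluorescence of each spot with its signal to noise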
# [9] = target: Torsin-1A-interacting protein 1 (Homo sapiens) (UniProt Q5JTV8); assay: LAP1 binders from COS7 cell lysate, primary screen, small-molecule microarray, 635/667 nm fluorescence (AID 1116); details: COS7-hLAP1 lysate binding, 635 nm fluorescence, higher = more signal
# [10] = target: Alpha-bungarotoxin (Bungarus multicinctus) (UniProt P60615); assay: alpha-bungarotoxin binders on microarray, profiling panel, artefact control for SMM control protein annotation, biochemical, small-molecule microarray, Alexa647 label, 635/667 nm fluorescence (AID 1117); details: alpha-BTX-A647 binding fluorescence, higher = more signal
# Albumin (Bos taurus) = Albumin (Bos taurus) (UniProt P02769); assay: bovine serum albumin binders on microarray, profiling panel, artefact control for SMM control protein annotation, biochemical, small-molecule microarray, Alexa647 label, 635/667 nm fluorescence (AID 1118); details: BSA-A647 binding, fluorescence 635 nm, higher = more signal;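 note: score merges 667 nm emission intensity and signal-to-noise per printed compound spot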
# [11] = small-molecule microarray binders of probe aXIP, primary screen, biochemical, NeuroSMM set, 635/667 nm fluorescence (AID 1119); details: higher = more signal, called active from +8 up or from −8 down;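 note: probe is the protein aXip251-270 applied at 1 µg/mL to compound-printed slides; binding of probe to printed compounds measured as 667 nm fluorescence plus signal to noise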
# [12] = small-molecule binders of probe aNOTCH3, primary screen, biochemical, small-molecule microarray, 635/667 nm fluorescence (AID 1120); details: higher = more signal;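 note: probe is a biotin-tagged antibody raised against NOTCH3 rather than NOTCH3 protein; score merges spot fluorescence near 667 nm with spot signal to noise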
# [13] = small-molecule binders of probe aNOTCH2, primary screen, biochemical, small-molecule microarray, 635/667 nm fluorescence (AID 1121); details: higher = more signal;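 note: score merges feature fluorescence read at 667 nm with its signal to noise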
# [14] = target: Carbonic anhydrase 2 (Homo sapiens) (UniProt P00918); assay: CAII small-molecule binders, profiling panel, biochemical, small-molecule microarray, Alexa647-labelled CAII (AID 1122); details: CAII-A647 binding fluorescence, higher = more signal
# [15] = COS7 lysate on small-molecule microarray, probe aHis, 635 nm (AID 1123); details: COS7 cell lysate, fluorescence, higher = more signal;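 note: z-score combines 667nm fluorescence intensity with signal-to-noise per printed compound spot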
# [16] = compound binding in COS7 lysate, probe aLAP1, primary screen, cell lysate, small-molecule microarray (AID 1124); details: probe aLAP1, fluorescence, higher = more signal;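 note: lysate comes from COS7 cells expressing LAP1 and is applied at 0.3 µg/mL; score merges spot fluorescence near 667 nm with signal-to-noise over triplicate slides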
# Sam68 (KHDRBS1) = assay: Sam68 small-molecule binders, primary screen, biochemical, small-molecule microarray, 635 nm fluorescence (AID 1125); details: small-molecule microarray binding, higher = more signal;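 note: score merges 667 nm channel intensity with signal to noise over triplicate slides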
# [17] = tested on: Chordin-like protein 2 (CHRDL2); assay: CHRDL2 small-molecule binders, primary screen, biochemical, small-molecule microarray, 635 nm fluorescence (AID 1126); details: small-molecule microarray binding, fluorescence 635 nm; higher = more signal;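 note: printed compound slides probed with Chrdl2 protein at 4 µg/mL for 1 h at 4 C; score merges 667 nm emission intensity with signal to noise over three replicate slides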
# [18] = target: Concanavalin-A (Canavalia ensiformis) (UniProt P02866); assay: ConA small-molecule binders, primary screen, artefact control for SMM control protein annotation, biochemical, small-molecule microarray, Alexa647 label, 635 nm (AID 1127); details: ConA-A647 binding fluorescence, higher = more signal;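 note: z combines 667 nm emission intensity with signal-to-noise across three replicate slides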
# Chain of Concanavalin-A (Canavalia ensiformis) (P02866 whole entry, looked up): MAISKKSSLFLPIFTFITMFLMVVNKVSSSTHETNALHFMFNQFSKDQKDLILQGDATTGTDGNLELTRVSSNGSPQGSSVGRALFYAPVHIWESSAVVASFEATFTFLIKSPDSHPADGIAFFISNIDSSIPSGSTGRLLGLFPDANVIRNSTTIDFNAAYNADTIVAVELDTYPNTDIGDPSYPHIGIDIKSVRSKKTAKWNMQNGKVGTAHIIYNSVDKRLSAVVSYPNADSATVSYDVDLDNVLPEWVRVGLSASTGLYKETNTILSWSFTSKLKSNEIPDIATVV
# Chain of Left-right determination factor 2 (Homo sapiens) (O00292 whole entry, looked up): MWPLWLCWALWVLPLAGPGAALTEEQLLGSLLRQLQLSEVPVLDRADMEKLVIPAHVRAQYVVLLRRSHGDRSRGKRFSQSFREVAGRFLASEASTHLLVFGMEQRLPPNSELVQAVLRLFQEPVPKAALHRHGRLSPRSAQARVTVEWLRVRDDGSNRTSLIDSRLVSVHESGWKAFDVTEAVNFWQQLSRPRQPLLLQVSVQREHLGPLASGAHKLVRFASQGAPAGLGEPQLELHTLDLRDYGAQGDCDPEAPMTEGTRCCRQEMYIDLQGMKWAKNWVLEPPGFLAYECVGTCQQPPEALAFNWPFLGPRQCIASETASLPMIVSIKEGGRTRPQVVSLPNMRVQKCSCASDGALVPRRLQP
# Chain of Albumin (Bos taurus) (P02769 whole entry, looked up): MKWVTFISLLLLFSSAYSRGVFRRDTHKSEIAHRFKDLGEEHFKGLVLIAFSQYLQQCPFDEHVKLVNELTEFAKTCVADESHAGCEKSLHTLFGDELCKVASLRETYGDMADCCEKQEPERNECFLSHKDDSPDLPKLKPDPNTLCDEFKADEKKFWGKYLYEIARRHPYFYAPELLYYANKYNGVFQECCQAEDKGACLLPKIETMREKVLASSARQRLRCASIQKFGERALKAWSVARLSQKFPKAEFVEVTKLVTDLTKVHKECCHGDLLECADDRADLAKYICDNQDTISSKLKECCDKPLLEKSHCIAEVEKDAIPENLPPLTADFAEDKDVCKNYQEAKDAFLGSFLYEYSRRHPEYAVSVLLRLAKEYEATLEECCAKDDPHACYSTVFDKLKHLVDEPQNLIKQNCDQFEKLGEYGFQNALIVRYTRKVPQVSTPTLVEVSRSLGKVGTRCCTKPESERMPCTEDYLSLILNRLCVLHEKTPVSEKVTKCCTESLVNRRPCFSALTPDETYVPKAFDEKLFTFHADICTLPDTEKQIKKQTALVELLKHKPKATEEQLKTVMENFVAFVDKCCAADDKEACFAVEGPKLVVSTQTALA
# Chain of Alpha-bungarotoxin (Bungarus multicinctus) (P60615 whole entry, looked up): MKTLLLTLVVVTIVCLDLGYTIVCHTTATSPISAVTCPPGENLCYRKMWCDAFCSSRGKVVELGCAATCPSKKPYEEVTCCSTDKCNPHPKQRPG
# Chain of Torsin-1A-interacting protein 1 (Homo sapiens) (Q5JTV8 whole entry, looked up): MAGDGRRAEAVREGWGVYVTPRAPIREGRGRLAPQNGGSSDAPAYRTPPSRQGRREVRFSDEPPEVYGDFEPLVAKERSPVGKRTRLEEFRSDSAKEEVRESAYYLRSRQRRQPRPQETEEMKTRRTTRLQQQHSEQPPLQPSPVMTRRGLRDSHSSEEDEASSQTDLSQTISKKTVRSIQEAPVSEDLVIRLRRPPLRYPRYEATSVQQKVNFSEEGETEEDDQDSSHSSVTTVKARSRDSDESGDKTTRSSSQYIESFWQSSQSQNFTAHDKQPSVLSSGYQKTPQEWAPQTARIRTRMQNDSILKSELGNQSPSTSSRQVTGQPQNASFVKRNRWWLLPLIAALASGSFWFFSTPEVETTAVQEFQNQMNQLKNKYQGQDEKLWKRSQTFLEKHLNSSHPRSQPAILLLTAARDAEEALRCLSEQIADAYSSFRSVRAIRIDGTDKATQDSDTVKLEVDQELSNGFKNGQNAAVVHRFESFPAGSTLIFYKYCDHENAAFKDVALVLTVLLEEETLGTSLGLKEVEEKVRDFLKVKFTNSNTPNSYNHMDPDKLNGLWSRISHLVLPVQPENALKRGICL
Structure (SMILES),composite z-score [1],z-score [2],composite z-score [3],composite z-score [4],composite z-score [5],composite z-score [6],composite z-score [7],composite z-score [8],composite z-score [9],composite z-score [10],composite z-score (Albumin (Bos taurus)),composite Z-score [11],composite z-score [12],composite z-score [13],composite z-score [14],composite z-score [15],composite z-score [16],composite z-score (Sam68 (KHDRBS1)),composite z-score [17],composite z-score [18]
Oc1ccc2cc[n+](Cc3cccc(OC(F)(F)F)c3)cc2c1,-0.112,-0.114,0.939,-0.582,-0.77,-0.152,0.0515,-0.85,-0.0554,0.266,-0.192,0.587 (inactive),-0.215,-0.117,0.853,1.58,0.0966,-0.28,0.959,0.373
O=C1c2ccccc2[C@@]2(Cc3ccccc3N(Cc3ccccc3)C2=O)[C@H](c2ccc(CO)cc2)N1Cc1ccccc1C(F)(F)F,-0.648,-0.353,-1.3,-0.457,-0.176,-0.157,0.0684,0.549,0.0154,-0.32,0.811,-0.372 (inactive),-0.128,-0.0705,0.781,1.04,-0.381,-1.31,-1.5,-0.486
CCOC(=O)C1=CC[C@@H](c2ccccc2)N(S(=O)(=O)c2ccc(C)cc2)[C@H]1c1ccc(C#N)cc1,1.2,-2.11,-0.266,1.95,1,-0.0236,0.385,0.621,1.48,1.84,0.801,0.662 (inactive),0.116,-0.0158,0.356,1.56,0.791,1.33,-1.25,1.12
C=CCC(OC(C)=O)[C@@H]1[C@@H](N(Cc2ccc(-c3cccc(C(F)(F)F)c3)o2)C(=O)c2ccc(C)cc2)c2cc(OCCCO)ccc2N1C(=O)c1ccc2ccccc2n1 (stereo not given in full),-0.172,-0.462,0.435,-0.619,-0.253,-0.0478,0.278,0.276,-0.0885,1.31,-0.706,0.936 (inactive),0.116,-0.0255,0.053,0.163,0.497,0.0508,0.232,-0.335
CN1C(=O)C2C=CC(C(O)C(C)(C)C)N(Nc3ccccc3)C2C1=O (stereo not given),-0.911,0.813,-0.428,-0.0143,-0.395,-0.0405,-0.24,0.779,-0.0378,0.531,0.494,0.914 (inactive),-0.217,-0.029,0.847,2.78,-0.519,-0.141,-0.156,-0.127
CC(c1ccccc1)C(O)C1C=CC2C(=O)N(c3ccccc3)C(=O)C2N1Nc1ccccc1F (stereo not given),1.4,-1.55,0.0648,-0.32,-0.539,0.0485,-0.203,-0.453,1.03,0.667,0.687,0.0197 (inactive),0.0522,-0.0483,0.697,2.21,0.504,1.17,-0.474,0.77
COC(=O)[C@@]1(Cc2ccc(OC)cc2)[C@H]2c3cc(C(=O)N4CCCC4)n(CCN4CCOCC4)c3C[C@H]2CN1C(=O)c1ccccc1,1.04,-0.882,0.285,1.55,1.21,1.19,2.65,2.75,0.934,0.609,1.06,1.42 (inactive),1.72,1.05,0.87,3.42,0.94,1.29,0.265,0.991
[N-]=[N+]=Nc1ccccc1C[C@]1(C(=O)N2CCCCC2)N=C(c2ccc(OCCCO)cc2)O[C@H]1c1ccccc1N=[N+]=[N-],0.903,-2.5,-0.0089,1.46,0.605,0.2,0.294,1.87,1.21,0.703,0.94,0.121 (inactive),0.311,0.252,0.623,2.91,1.17,1.29,-0.292,0.979
COC(=O)c1c2oc(c1C(=O)OC)C(=O)N[C@H](Cc1ccccc1)Cn1nncc1C1(CCCCC1)NC(=O)N[C@H](CO)CC2,0.613,-0.398,0.0801,-0.16,-0.661,-0.0179,-0.138,-0.308,-0.208,-0.181,-0.399,0.699 (inactive),-0.143,-0.192,0.163,0.388,-0.0073,0.702,0.419,0.0053
CC(C)N1C(=O)c2ccccc2[C@](C)(C(=O)NC2CC2)[C@@H]1c1ccc(CO)cc1,0.591,-0.479,0.0197,0.391,-0.34,-0.096,-0.138,0.214,0.507,0.931,0.375,-0.116 (inactive),-0.0557,-0.171,0.665,1.41,-0.141,0.424,0.172,0.699
COCCOC(=O)N1C(=O)[C@@]2(c3cc(C#Cc4ccc(OC)cc4)ccc31)[C@H](c1ccc(O)cc1)N1[C@H](c3ccccc3)[C@H](c3ccccc3)OC(=O)[C@H]1[C@@H]2C(=O)N1CCN(c2ncccn2)CC1,1.37,-1.05,0.224,0.966,0.361,-0.0846,-0.441,-0.124,0.596,0.829,0.303,-0.321 (inactive),0.0486,-0.0956,0.395,1.48,0.406,1.2,-0.126,0.657
CS(=O)(=O)CCOC(=O)C1=CC(c2ccc(CO)cc2)=CC(c2cccs2)N(Cc2cccc(OC(F)(F)F)c2)C=C1C(=O)OCCS(C)(=O)=O (stereo not given),0.869,-2.19,0.192,1.75,0.707,0.0044,-0.102,-0.475,0.796,0.904,0.735,-0.0662 (inactive),0.152,-0.0259,0.664,1.68,0.442,1.13,0.217,0.911
CC(C)N1C(=O)c2ccccc2[C@](C)(C(=O)NCCCN(C)C)[C@@H]1c1ccc(CO)cc1,-0.0305,-0.104,-0.553,0.0958,-0.0609,-0.152,-0.214,-0.546,4.42,1.28,0.222,-0.264 (inactive),-0.149,-0.0903,0.526,1.45,1.01,-0.283,-0.85,-1.41
CO[C@H]1O[C@H](CO)[C@@H](OC(=O)Nc2ccccc2-c2ccccc2)[C@H](OC(=O)Nc2ccccc2-c2ccccc2)[C@H]1OC(=O)Nc1ccccc1-c1ccccc1,1.05,-2.43,0.591,1.08,-0.588,0.0321,0.431,0.225,1.41,1.73,0.784,0.341 (inactive),0.275,-0.0759,0.503,1.96,-0.32,1.3,0.0309,1.15
Cn1c2c(c3ccccc31)C(=O)C1NC2C=CC1(C)C(=O)OCc1ccccc1 (stereo not given),-0.369,-0.836,-1.71,0.682,1.13,-0.0887,0.123,0.771,1.38,1.92,0.445,-0.0597 (inactive),-0.242,-0.166,0.682,1.77,1.46,1,-2.55,0.909
